For 39 sequences, PBM binding z-score results are on record in the supplement of paper PMC6555819.

One test relates to FXR:RXRa (NR concentration 270 nM, RXRa partner concentration 90 nM). The test can be described thus: PBM binding z-score (relative to random genomic background probes); higher = stronger binding; sequences stand for … in GC…GCGATTGACAGCGTAGAATGAAGG
The method, boiled down: (§1)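 Each nuclear receptor dimer, without ligand, was incubated for 1 h on custom Agilent 4×180K protein-binding microarrays. Binding was detected with antibodies against each partner (one per run), and scanned fluorescence was regression-normalized. The binding z-scores are referenced to random human genomic background probes.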
Turning to CTACCAAGGTGGACAAGGTCGTTGATTACTATTC, the PBM binding z-score was 0.175.

In the case of AGAGTGAGGTTAAGATCAGGGAAACAGAATACAT, the PBM binding z-score stood at 2.54.

On to CCAGACAGGTGAAAGGGAACTCAGTCTGGTACGC, for which the PBM binding z-score was -0.208.

For CGAACTAGGTCATGGACAGTGAATCTCCGCACGC, the PBM binding z-score is 3.63.

Take CGACCTAGGTCATCCAGGACAGTGAATACATTGA: the PBM binding z-score came out at 5.2.

For TAGCCTAGGTCATGCGGGCCACTATAGTGTCGGC, the PBM binding z-score turned out to be 4.19.

On to ACTAGCAGGCCCAGTTTGGGTCACTCAAACAAAG, for which the PBM binding z-score was -0.0555.

The sequence TAGCCTAGGTCATTCAGGTGCCAGTATAGAAAGC came in with a PBM binding z-score of 4.93.

Sequence ATCCCTAGGTAAAGATAGTTCAGTGAATGCAAAT gave a PBM binding z-score of 0.139.

Sequence CAAACTAGGGCACCGGAAGGTCAAAGTCCGCATG had a PBM binding z-score of 3.3.

CCCCGGAGGACAACAGGAGGTCAGAGCTGCCAGA: the PBM binding z-score was 1.51.

CAAACTAGGTCAAGAGGGCAAAGTCCGCTTCCCG showed a PBM binding z-score of 4.55.

ATCCAAAGGTCGACGAGGTGAGTATACACCGTTT: the PBM binding z-score amounted to 5.35.

In turn, TATACAGGGTCAAACGCCAGAGTACGAATGTCGA returned a PBM binding z-score of 7.58.

The sequence ACTAGCAGGCCAAGTCTGGGTCACTCAAACAAAG showed a PBM binding z-score of 0.226.

GCAGACAGGTGAAACGCAGGTGACTCAGGGTGGC gave a PBM binding z-score of 0.0191.

With ATCTGTAGGTAACCAAGTTCAGTGAATGCCGAAC, the PBM binding z-score was determined as 0.276.

On to CTTACTGGGCCATTCAGAGGTCATTGATCATATG, for which the PBM binding z-score was 3.23.

ATACCAAGGTGATCGTGAGGTCGTTCATACTAAC showed a PBM binding z-score of 2.05.

TAGCCTAGGTCATTCAGTGGCCAGTATAGAAAGC showed a PBM binding z-score of 4.21.

For AGTCAAAGTTCCCTAGGTAACGTAAGATTCAGCT, the PBM binding z-score is -0.33.

In the case of TCTTGTAGATCAAGCAGGTGAAGAAAGCCTGAGT, the PBM binding z-score stood at 0.239.

Sequence CCTAGTTGGTCAAAGTCACACACGCTATAGGTAC gave a PBM binding z-score of 0.342.

CCTAGTTGGTCGAGGTCACACACGCTATAGGTAC: the PBM binding z-score turned out to be 4.44.

Turning to GATACAGGGTCAAGGCCAGAGTTCGCGTATTGAT, the PBM binding z-score was determined as 6.64.

For the sequence CCAACTAGGTCAAGGACAGTGAATCTCCGCACGC, the PBM binding z-score came out at 3.25.

TCTTGTAGATCAGCATGTTAAGAAAGCTGGCCAA came in with a PBM binding z-score of 0.0411.

As to ACTTACGGGTCAACGAGGTTATAGCGCGCGTATA, the PBM binding z-score came out at 6.93.

In turn, CGTCCAAGGTCAAAGATCAGTGAAGAGATGACGG had a PBM binding z-score of 6.99.

CCTTACGGGTCGAGGTTATAGCACGGGTGGTACG gave a PBM binding z-score of 1.26.

Consider GCTGACAGGTGAAACGCAGGTAACTCAGGGTGGC, for which the PBM binding z-score is -0.217.

As to CCTACTGGTCCACGAAAGGTCATTGATTCAGTGA, the PBM binding z-score is 3.9.

On to CCAACTGGGGCAAGGTTACCATAACGCACAGCCA, for which the PBM binding z-score worked out at 0.213.

In turn, GCTGCTAGGTCAGGTTGGTCACCTAACGGGTACG displayed a PBM binding z-score of 1.01.

Turning to CCGACTGGGGCAAAGGGTACCATACTCAGTACGA, the PBM binding z-score is -0.124.

In the case of ATCTCTAGGTAAGACTAAGTTCAGTGAAGAACGC, the PBM binding z-score amounted to 0.633.

Sequence TCTATTAGTTTATTAGGGCAACCGAAACAGCGGA came in with a PBM binding z-score of 1.14.

Sequence CCTTACGGGCCACTCCAGGTTATAGCATCGGAGT returned a PBM binding z-score of 0.501.

On to TCTTGTAGATCAAGCACGTTAAGAAAGCCTGAGT, for which the PBM binding z-score came to 0.465.

For a further test, the system named is LXRa:RXRa (NR concentration 270 nM, RXRa partner concentration 90 nM). Described as above. The method, boiled down: as §1
Turning to CTACCAAGGTGGACAAGGTCGTTGATTACTATTC, the PBM binding z-score amounted to 0.496.

The sequence AGAGTGAGGTTAAGATCAGGGAAACAGAATACAT had a PBM binding z-score of 2.17.

Consider CCAGACAGGTGAAAGGGAACTCAGTCTGGTACGC, for which the PBM binding z-score is -0.0389.

CGAACTAGGTCATGGACAGTGAATCTCCGCACGC gave a PBM binding z-score of 2.28.

As to CGACCTAGGTCATCCAGGACAGTGAATACATTGA, the PBM binding z-score turned out to be 3.44.

For the sequence TAGCCTAGGTCATGCGGGCCACTATAGTGTCGGC, the PBM binding z-score stood at 3.36.

Consider ACTAGCAGGCCCAGTTTGGGTCACTCAAACAAAG, for which the PBM binding z-score was -0.448.

For the sequence TAGCCTAGGTCATTCAGGTGCCAGTATAGAAAGC, the PBM binding z-score came out at 3.74.

On to ATCCCTAGGTAAAGATAGTTCAGTGAATGCAAAT, for which the PBM binding z-score turned out to be 4.49.

CAAACTAGGGCACCGGAAGGTCAAAGTCCGCATG: the PBM binding z-score amounted to 3.78.

As to CCCCGGAGGACAACAGGAGGTCAGAGCTGCCAGA, the PBM binding z-score turned out to be 2.55.

CAAACTAGGTCAAGAGGGCAAAGTCCGCTTCCCG: the PBM binding z-score was found to be 4.

ATCCAAAGGTCGACGAGGTGAGTATACACCGTTT came in with a PBM binding z-score of 3.7.

For TATACAGGGTCAAACGCCAGAGTACGAATGTCGA, the PBM binding z-score is 6.35.

For ACTAGCAGGCCAAGTCTGGGTCACTCAAACAAAG, the PBM binding z-score worked out at 0.263.

As to GCAGACAGGTGAAACGCAGGTGACTCAGGGTGGC, the PBM binding z-score stood at 0.00841.

ATCTGTAGGTAACCAAGTTCAGTGAATGCCGAAC: the PBM binding z-score turned out to be 0.775.

CTTACTGGGCCATTCAGAGGTCATTGATCATATG displayed a PBM binding z-score of 4.72.

For the sequence ATACCAAGGTGATCGTGAGGTCGTTCATACTAAC, the PBM binding z-score was determined as 1.58.

TAGCCTAGGTCATTCAGTGGCCAGTATAGAAAGC: the PBM binding z-score worked out at 3.55.

Turning to AGTCAAAGTTCCCTAGGTAACGTAAGATTCAGCT, the PBM binding z-score is -0.385.

On to TCTTGTAGATCAAGCAGGTGAAGAAAGCCTGAGT, for which the PBM binding z-score worked out at 0.182.

In turn, CCTAGTTGGTCAAAGTCACACACGCTATAGGTAC registered a PBM binding z-score of 0.505.

Sequence CCTAGTTGGTCGAGGTCACACACGCTATAGGTAC gave a PBM binding z-score of 4.08.

GATACAGGGTCAAGGCCAGAGTTCGCGTATTGAT came in with a PBM binding z-score of 4.34.

CCAACTAGGTCAAGGACAGTGAATCTCCGCACGC yielded a PBM binding z-score of 2.12.

Take TCTTGTAGATCAGCATGTTAAGAAAGCTGGCCAA: the PBM binding z-score came out at 0.107.

As to ACTTACGGGTCAACGAGGTTATAGCGCGCGTATA, the PBM binding z-score turned out to be 5.04.

Turning to CGTCCAAGGTCAAAGATCAGTGAAGAGATGACGG, the PBM binding z-score was found to be 5.44.

As for CCTTACGGGTCGAGGTTATAGCACGGGTGGTACG, the PBM binding z-score is 1.27.

Regarding GCTGACAGGTGAAACGCAGGTAACTCAGGGTGGC, the PBM binding z-score came to 0.213.

As to CCTACTGGTCCACGAAAGGTCATTGATTCAGTGA, the PBM binding z-score amounted to 4.86.

For CCAACTGGGGCAAGGTTACCATAACGCACAGCCA, the PBM binding z-score was 0.726.

In the case of GCTGCTAGGTCAGGTTGGTCACCTAACGGGTACG, the PBM binding z-score is 0.907.

In the case of CCGACTGGGGCAAAGGGTACCATACTCAGTACGA, the PBM binding z-score is -0.144.

In turn, ATCTCTAGGTAAGACTAAGTTCAGTGAAGAACGC had a PBM binding z-score of 0.867.

In turn, TCTATTAGTTTATTAGGGCAACCGAAACAGCGGA came in with a PBM binding z-score of 0.997.

Regarding CCTTACGGGCCACTCCAGGTTATAGCATCGGAGT, the PBM binding z-score amounted to 3.23.

Regarding TCTTGTAGATCAAGCACGTTAAGAAAGCCTGAGT, the PBM binding z-score came to 0.232.
